# Results taken from ChEMBL document CHEMBL3988442, “University of Dundee, Small-Polar-MMV Screening Library” (2021).
# The whole screen tested about 69,000 compounds, of which about 1,000 (1.4%) showed an effect of 50% or more. What follows is part of a selection rich in strong results, with near analogues and random picks from the rest.
# Tested on: Leishmania donovani
# Experiment: Leishmania intramacrophage assay
# Type: functional, organism-based
# Parameters: scale not given: in the data most compounds retested in dose-response had high values
smiles,measurement,setting,value
COc1ccc(C2CC(=O)Oc3cc(C)[nH]c(=O)c32)cc1 (stereo unspecified),Percent Effect,"30 µM, 30.03 µM",-4.044%
Cc1nnc(C2Cc3ccccc3CN2Cc2nc(C(C)C)no2)o1 (stereo unspecified),Percent Effect,30 µM,-13.45%
CC(C)N1C(=O)CC(NC(=O)c2cc(Cl)sc2Cl)C1=O (stereo unspecified),Percent Effect,"30.3 µM, […]",8.109%
O=C(NCc1cccnc1)[C@@H]1C[C@H]2[C@H](CCN2c2ncccn2)O1.O=C(O)C(F)(F)F.O=C(O)C(F)(F)F,Percent Effect,"30.3 µM, […]",4.628%
COCC(NC(=O)NCc1cccc(C#N)c1)c1ccco1 (stereo unspecified),Percent Effect,"30.3 µM, […]",13.13%
Cc1noc(CN2CCN(c3cncc(Cl)n3)CC2)n1,Percent Effect,"30.3 µM, […]",51.54%
Cc1nc(CN2CCN(c3cncc(Cl)n3)CC2)no1,Percent Effect,"30.3 µM, […]",-1.637%
Cc1noc(CN2CCN(CCO)CC2)n1,Percent Effect,"30.3 µM, […]",9.212%
Cc1nc2cc(C(=O)N3CCCC(n4cncn4)C3)ccc2n1C (stereo unspecified),Percent Effect,"30 µM, 30.03 µM",12.85%
Fc1cccnc1N1CCCC(c2nccs2)C1 (stereo unspecified),Percent Effect,"30.3 µM, […]",14.11%
Cc1cccc(CN2CCC(NCC3CNc4cc(C)nn4C3)CC2)c1 (stereo unspecified),Percent Effect,"30.3 µM, […]",50.3%
Cc1ccccc1CN1CCC(NCC2CNc3ccnn3C2)CC1 (stereo unspecified),Percent Effect,"30 µM, 30.03 µM",58.34%
Cc1cc2n(n1)CC(CNC1CCN(c3ccccn3)CC1)CN2 (stereo unspecified),Percent Effect,"30.3 µM, […]",-5.394%
OCc1ccccc1CNCC1CNc2ccnn2C1 (stereo unspecified),Percent Effect,"30.3 µM, […]",22.72%
Cc1cc2n(n1)CC(CNC1CCN(Cc3ccncc3)CC1)CN2 (stereo unspecified),Percent Effect,"30.3 µM, […]",2.182%
Cc1cc2n(n1)CC(CNC1CCN(Cc3ccccn3)CC1)CN2 (stereo unspecified),Percent Effect,"30.3 µM, […]",17.09%
Cc1cc2n(n1)CC(CNC1CCN(Cc3ccccc3C)CC1)CN2 (stereo unspecified),Percent Effect,"30 µM, 30.03 µM",54.12%
c1ccc(Cn2cccn2)c(CNCC2CNc3ccnn3C2)c1 (stereo unspecified),Percent Effect,"30 µM, 30.03 µM",46.43%
Cc1cc2n(n1)CC(CNC1CCN(CCc3ccccc3)CC1)CN2 (stereo unspecified),Percent Effect,"30.3 µM, […]",15.82%
O=C(c1cscn1)N1CCc2ncnc(-c3ccncc3)c2CC1,Percent Effect,"30.3 µM, […]",15.49%
Cc1ncc2c(c1CNC(=O)C1(c3ccc(F)cc3)CC1)CCNC2,Percent Effect,"30.3 µM, […]",8.933%
Oc1cc(CN2CCC(O)(Cn3ccnc3)CC2)nc2ccc(F)cc12,Percent Effect,"30.3 µM, […]",12.45%
Cc1nc(CN2CCCC(N(C)Cc3c(C)noc3C)C2)no1 (stereo unspecified),Percent Effect,"30 µM, 30.03 µM",36.91%
COc1ccc(C(=O)N2CCCCC2c2nc(C)cs2)nn1 (stereo unspecified),Percent Effect,"30 µM, 30.03 µM",9.548%
O=C(C1CNCCO1)N1CCC(c2cc(N3CCCC3)ncn2)CC1 (stereo unspecified),Percent Effect,"30.3 µM, […]",-9.261%
CCn1c(CC2CCN(C(=O)C3CNCCO3)CC2)nn(C)c1=O (stereo unspecified),Percent Effect,"30.3 µM, […]",-9.405%
O=C(C1CNCCO1)N1CCCC(c2ccccc2)(c2ccccc2)C1 (stereo unspecified),Percent Effect,"30.3 µM, […]",80.57%
O=C(Nc1cnccn1)[C@@H]1CC[C@@H]2[C@@H](CCN2Cc2nccs2)O1.O=C(O)C(F)(F)F,Percent Effect,"30.3 µM, […]",-8.357%
O=C(NCc1cccnc1)[C@@H]1CC[C@@H]2[C@@H](CCN2c2ncc(F)cn2)O1.O=C(O)C(F)(F)F.O=C(O)C(F)(F)F,Percent Effect,"30.3 µM, […]",56.7%
Cc1cccc(CN2CC[C@H]3O[C@H](C(=O)Nc4cnccn4)CC[C@H]32)n1.O=C(O)C(F)(F)F.O=C(O)C(F)(F)F,Percent Effect,"30.3 µM, […]",32.33%
O=C(NCc1cccnc1)[C@H]1CC[C@@H]2[C@@H](CCN2c2ncccn2)O1.O=C(O)C(F)(F)F.O=C(O)C(F)(F)F,Percent Effect,"30.3 µM, […]",6.718%
O=C(NCc1cccnc1)[C@@H]1CC[C@@H]2[C@@H](CCN2c2ncccn2)O1.O=C(O)C(F)(F)F.O=C(O)C(F)(F)F,Percent Effect,"30.3 µM, […]",42.67%
Cc1csc(CN2CC[C@H]3O[C@H](C(=O)Nc4cccnc4)CC[C@H]32)n1.O=C(O)C(F)(F)F.O=C(O)C(F)(F)F,Percent Effect,"30.3 µM, […]",50.68%
CC(C)CN1CC(O)CN(S(=O)(=O)c2ccccc2)CC1=O (stereo unspecified),Percent Effect,"30.3 µM, […]",-1.941%
CN(Cc1ccncc1)C(=O)NCc1nnc2n1CCCCC2,Percent Effect,30 µM,-1.906%
COCCn1cc(NCc2cn(C)nc2-c2ccncc2)cn1,Percent Effect,"30.3 µM, […]",4.13%
O=C(O)C(F)(F)F.OCCN1CCOC2(CCCN(c3cccc(F)c3)C2)C1 (stereo unspecified),Percent Effect,"30 µM, 30.03 µM",37.14%
Cc1ccc(C2CSCCN2C(=O)c2cccs2)o1 (stereo unspecified),Percent Effect,"30.3 µM, […]",15.58%
CN1CC2(CCN(C(=O)c3cn4cccnc4n3)CC2)CC1=O,Percent Effect,"30.3 µM, […]",-9.039%
CC(C)CN1CC2(CCN(C(=O)c3cn4cccnc4n3)CC2)CC1=O,Percent Effect,"30.3 µM, […]",-23.89%
CCN1CC2(CCC1=O)CCN(C(=O)c1cn3cccnc3n1)CC2,Percent Effect,"30.3 µM, […]",50.01%
CC1c2ncc(Cn3cncn3)n2CCN1C(=O)Cc1cccs1 (stereo unspecified),Percent Effect,"30.3 µM, […]",31.82%
CCOCc1cnc2n1CCN(C(=O)Cc1cccs1)C2C (stereo unspecified),Percent Effect,"30.3 µM, […]",53.58%
CCOCc1cnc2n1CCN(C(=O)Cc1ccco1)C2C (stereo unspecified),Percent Effect,"30.3 µM, […]",17.38%
Cl.c1cnc(Nc2cncc(C3CCCN3)n2)cn1 (stereo unspecified),Percent Effect,"30.3 µM, […]",5.876%
Cc1cnc(N2CCC3(CC2)CC(NC(=O)N(C)C)CO3)nc1 (stereo unspecified),Percent Effect,"30.3 µM, […]",5.267%
O=C(NCC1CC1)c1cc2c(s1)CCN2c1ncccn1,Percent Effect,"30.3 µM, […]",54.07%
CCCNC(=O)c1cc2c(s1)CCN2c1ncccn1,Percent Effect,"30.3 µM, […]",24.35%
O=C(NCCN1CCCC1)c1cc2c(s1)CCN2c1ncccn1,Percent Effect,"30.3 µM, […]",35.65%
COc1ccc(CCN2C(=O)O[C@@H]3CN(C4CCSCC4)C[C@@H]32)cc1,Percent Effect,"30.3 µM, […]",4.59%
COc1cccn(C(C)C(=O)NC2CCCC2)c1=O (stereo unspecified),Percent Effect,"30.3 µM, […]",28.93%
COc1cc(CN2CCCC2c2cccc(F)c2)cc(OC)c1OC (stereo unspecified),Percent Effect,"30.3 µM, […]",4.07%
COc1ccc(CN2CCCC2c2cccc(F)c2)c(OC)c1OC (stereo unspecified),Percent Effect,"30.3 µM, […]",53.41%
COc1cccc(CN2CCCC2c2cccc(F)c2)c1OC (stereo unspecified),Percent Effect,"30.3 µM, […]",48.24%
Clc1cc(Cl)cc(CN2CCC(NCc3ncc[nH]3)CC2)c1,Percent Effect,"30.3 µM, […]",84.31%
Cc1nc[nH]c1CNC1CC(=O)N(CCc2cccc(Cl)c2)C1 (stereo unspecified),Percent Effect,"30.3 µM, […]",-19.6%
Clc1cc(Cl)cc(CN2CCC(NCc3cc[nH]n3)CC2)c1,Percent Effect,"30.3 µM, […]",71.72%
COc1cc(OC)cc(N2CCC(NCc3cc[nH]n3)C2)c1 (stereo unspecified),Percent Effect,"30.3 µM, […]",11.55%
CN1CCN(Cc2cccc(NCc3ncc[nH]3)c2)CC1,Percent Effect,"30.3 µM, […]",3.083%
Clc1cccc(N2CCC(NCc3cc[nH]n3)C2)c1 (stereo unspecified),Percent Effect,"30.3 µM, […]",14.09%
O=C1CC(NCc2ccncc2)CN1CCc1cccc(Cl)c1 (stereo unspecified),Percent Effect,"30.3 µM, […]",37.94%
COc1ccc(CCN2CC(NCc3ncc[nH]3)CC2=O)cc1 (stereo unspecified),Percent Effect,"30.3 µM, […]",17.72%
Brc1ccc(CN2CCC(NCc3ncc[nH]3)CC2)cc1,Percent Effect,"30.3 µM, […]",85.49%
O=C1CC(NCc2ncc[nH]2)CN1CCc1cccc(Cl)c1 (stereo unspecified),Percent Effect,"30.3 µM, […]",87.49%
Cc1cccc(OC2CCN(Cc3ncc[nH]3)CC2)c1,Percent Effect,"30.3 µM, […]",-10.49%
Clc1cccc(N2CCC(NCc3ncc[nH]3)C2)c1 (stereo unspecified),Percent Effect,"30.3 µM, […]",26.13%
O=c1cnc2ccccc2n1CCCn1cccn1,Percent Effect,"30.3 µM, […]",-23.4%
Cc1cc(O)c(OCC(=O)/N=c2\[nH]cc(C)s2)cn1,Percent Effect,"30 µM, 30.03 µM",13.79%
CC(=O)Nc1nc(C(=O)N2CCCC2c2noc(C3CC3)n2)cs1 (stereo unspecified),Percent Effect,"30.3 µM, […]",0.7706%
CN1CC(c2ccccc2)CC12CCN(C(=O)c1cccnc1)CC2 (stereo unspecified),Percent Effect,"30.3 µM, […]",13.25%
CC(C)n1ccnc1C1CCN(C(=O)C2COc3ccccc3O2)CC1 (stereo unspecified),Percent Effect,"30 µM, 30.03 µM",-2.599%
Cc1cc(C)nc(NCCC(=O)Nc2ccc(Cn3cncn3)cc2)n1,Percent Effect,"30.3 µM, […]",18.2%
COc1cc(N2CC[C@@H]3O[C@@H](c4ccnc(C)n4)C[C@H]3C2)ncn1,Percent Effect,"30.3 µM, […]",16.01%
Cc1ccc(N2CC[C@@H]3O[C@@H](c4ccncn4)C[C@H]3C2)nn1,Percent Effect,"30.3 µM, […]",12.48%
COc1cc(N2CC[C@@H]3O[C@@H](c4ccncn4)C[C@H]3C2)ncn1,Percent Effect,"30.3 µM, […]",101.1%
CC(=O)Nc1ncc(S(=O)(=O)Nc2ccccc2)s1,Percent Effect,"30.3 µM, […]",-54.24%
CCc1nnc(CNC2CCCN(Cc3noc(C4CC4)n3)C2)o1 (stereo unspecified),Percent Effect,30 µM,-1.291%
CCOCCOc1ccc(S(=O)(=O)N2CCc3c(nc[nH]c3=O)C2)cc1,Percent Effect,"30.3 µM, […]",59.04%
O=c1[nH]cnc2c1CCN(S(=O)(=O)c1ccc(OC(F)(F)F)cc1)C2,Percent Effect,"30.3 µM, […]",24.26%
O=c1[nH]cnc2c1CCN(S(=O)(=O)c1ccc(Cl)cc1)C2,Percent Effect,"30.3 µM, […]",10.57%
CC(=O)c1cn(CCC(=O)NCCC(=O)O)c2ccccc12,Percent Effect,"30 µM, 30.03 µM",18%
CN(C)c1cccc(C(=O)N2CCn3c(nnc3-c3ccccc3)C2)c1,Percent Effect,"30.3 µM, […]",3.878%
CCCN1Cc2ccccc2NC(=O)C12CCNC2 (stereo unspecified),Percent Effect,"30.3 µM, […]",13.56%
O=C1Nc2ccccc2CN(CC2CCCC2)C12CCNC2 (stereo unspecified),Percent Effect,"30.3 µM, […]",67.89%
O=C1Nc2ccccc2CN(CC2CC2)C12CCNC2 (stereo unspecified),Percent Effect,"30.3 µM, […]",19.67%
O=C1Nc2ccccc2CC12CCCN2Cc1ccc(F)cc1 (stereo unspecified),Percent Effect,"30.3 µM, […]",-31.7%
O=C1Nc2ccccc2CN(C/C=C/c2ccccc2)C12CCNC2 (stereo unspecified),Percent Effect,"30.3 µM, […]",95.58%
O=C1Nc2ccccc2CNC12CCN(CC1CCCC1)CC2,Percent Effect,"30.3 µM, […]",-1.284%
CC(C)NC(=O)Nc1ccc(-c2nc(C(C)C)no2)cc1,Percent Effect,"30.3 µM, […]",-3.03%
Cc1nc2[nH]cc(C(=O)N3CCCCC3c3ccc(F)cc3)c(=O)n2n1 (stereo unspecified),Percent Effect,"30.3 µM, […]",-11.65%
Cc1cc(=O)c(C(=O)N2CCCCC2c2ccc(F)cc2)c[nH]1 (stereo unspecified),Percent Effect,"30.3 µM, […]",7.21%
Cc1cc2[nH]cc(C(=O)N3CCCCC3c3ccc(F)cc3)c(=O)n2n1 (stereo unspecified),Percent Effect,"30.3 µM, […]",54.57%
COc1c(CNCCNC(=O)c2ccco2)c(C)nn1C,Percent Effect,"30 µM, 30.03 µM",1.036%
CCn1nc(C)c2ccn(CC(=O)NCCCOC)c(=O)c21,Percent Effect,"30.3 µM, […]",6.815%
Cc1cc(C(=O)N2CCCC(c3nccn3Cc3cscn3)C2)on1 (stereo unspecified),Percent Effect,"30.3 µM, […]",7.716%
Cc1nc2ccccn2c1CN1C[C@@H](CN(C)C)[C@@H](CO)C1,Percent Effect,"30.3 µM, […]",28.56%
Cc1nc(CN2C[C@@H](CN3CCOCC3)[C@@H](CO)C2)c2ccccn12,Percent Effect,"30.3 µM, […]",-8.953%
Cc1nc2ccccn2c1CN1C[C@@H](CN2CCOCC2)[C@@H](CO)C1,Percent Effect,"30.3 µM, […]",60.75%
Cc1ccccc1OC1CN(Cc2c(C)nc3ccccn23)C1,Percent Effect,"30.3 µM, […]",56.4%
Cc1nc2ccccn2c1CN1C[C@@H](CN(C)CCO)[C@@H](CO)C1,Percent Effect,"30.3 µM, […]",17.46%
COc1ccccc1OC1CN(C(=O)Cc2c(C)nc3ccccn23)C1,Percent Effect,"30.3 µM, […]",42.17%
